{
  "source": "PubChem BioAssay (NCATS)",
  "note": "Results filed as inconclusive are left out. Values without a mark were called inactive. Active and inactive are the calls of the source. Calls come from the whole dose curve; as a rule, active = well fitted cell-killing curve with a large enough effect; inconclusive = small, poorly fitted or top-dose-only effect, or effect the other way; inactive = no such curve, though single readings can be large or run the other way. Note: nearly all actives have a fitted effect of over 45% in size. Potency is the fitted concentration of half-maximal effect.",
  "data": [
    {"experiment": "Quantitative High-Throughput drug screen in 47 multiple myeloma cell lines against the NCATS MIPE library collection: KMS20_JCRB cell viability assay (AID 1918973)", "conditions": "CellTiter-Glo ATP, 48 h; series mostly up to 45.8 µM; viability (% of DMSO): at the top concentration", "method_in_brief": "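qHTS of the MIPE 4.0 collection: 500 myeloma cells/well, 48 h drug exposure at 37C in 5% CO2, then CellTiter-Glo for 5 min at room temperature before luminescence reading.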", "units": {"viability (% of DMSO)": "%"}, "values": [
      {"smiles": "O=C(CCCN1CCC(O)(c2ccc(Cl)cc2)CC1)c1ccc(F)cc1", "Potency": "13.2 µM (active)"},
      {"smiles": "CC(C)C(=O)Nc1ccc([N+](=O)[O-])c(C(F)(F)F)c1", "Potency": "7.43 µM (active)"},
      {"smiles": "Cc1ccccc1N1C(=O)c2cc(S(N)(=O)=O)c(Cl)cc2NC1C", "note": "(stereo unspecified)", "viability (% of DMSO)": 108},
      {"smiles": "CC12CC3CC(C)(C1)CC(N)(C3)C2", "Potency": "20.9 µM (active)"},
      {"smiles": "NCCCCCC(=O)O", "viability (% of DMSO)": 124},
      {"smiles": "NCCS(=O)(=O)O", "viability (% of DMSO)": 98.3},
      {"smiles": "CN(C)c1nc(N(C)C)nc(N(C)C)n1", "viability (% of DMSO)": 92.3}
    ]},
    {"experiment": "Quantitative High-Throughput drug screen in 47 multiple myeloma cell lines against the NCATS MIPE library collection: KMS26_JCRB cell viability assay (AID 1918975)", "conditions": "KMS26 myeloma cells viability, CellTiter-Glo ATP, 48 h; series mostly up to 45.8 µM; viability (% of DMSO): at the top concentration", "method_in_brief": "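Inhibition of cell viability is measured here. Each line was plated at 500 cells per well, treated with MIPE 4.0 drugs, kept 48 hours at 37C, then assayed for ATP content by CellTiter-Glo luminescence.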", "units": {"viability (% of DMSO)": "%"}, "values": [
      {"smiles": "CCCCc1oc2ccccc2c1C(=O)c1cc(I)c(OCCN(CC)CC)c(I)c1", "Potency": "20.9 µM (active)"},
      {"smiles": "CC1(CN2CCC(n3c(=O)[nH]c4ccccc43)CC2)OCc2ccccc2-n2cccc21", "note": "(stereo unspecified)", "Potency": "5.9 µM (active)"},
      {"smiles": "CC(C)(C)C(=O)Oc1ccc(S(=O)(=O)Nc2ccccc2C(=O)NCC(=O)O)cc1", "viability (% of DMSO)": 136},
      {"smiles": "COC(=O)Nc1nc2ccc(C(=O)c3cccs3)cc2[nH]1", "Potency": "0.296 µM (active)"}
    ]},
    {"experiment": "Quantitative High-Throughput drug screen in 47 multiple myeloma cell lines against the NCATS MIPE library collection: MOLP8_DSMZ cell viability assay (AID 1918977)", "conditions": "MOLP8 myeloma viability, CellTiter-Glo ATP luminescence, 48 h; series mostly up to 45.8 µM; viability (% of control): at the top concentration", "method_in_brief": "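500 cells/well per myeloma line exposed to pinned MIPE 4.0 compounds for 48 h at 37 °C, 5% CO2. Viability read as ATP by CellTiter-Glo luminescence, normalised to DMSO-only (100%) and media-only (0%) wells.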", "units": {"viability (% of control)": "%"}, "values": [
      {"smiles": "CCCCc1oc2ccccc2c1C(=O)c1cc(I)c(OCCN(CC)CC)c(I)c1", "Potency": "23.5 µM (active)"},
      {"smiles": "O=C(CCCN1CCC(O)(c2ccc(Cl)cc2)CC1)c1ccc(F)cc1", "viability (% of control)": 88.3},
      {"smiles": "CCCNCC(O)COc1ccccc1C(=O)CCc1ccccc1", "note": "(stereo unspecified)", "viability (% of control)": 78.2},
      {"smiles": "COc1cc2nc(N3CCN(C(=O)C4COc5ccccc5O4)CC3)nc(N)c2cc1OC", "note": "(stereo unspecified)", "viability (% of control)": 100},
      {"smiles": "CN1C(C(=O)Nc2ccccn2)=C(O)c2ccccc2S1(=O)=O", "viability (% of control)": 71.1},
      {"smiles": "CN(Cc1cnc2nc(N)nc(N)c2n1)c1ccc(C(=O)N[C@@H](CCC(=O)O)C(=O)O)cc1", "Potency": "6.62 µM (active)"},
      {"smiles": "CCOC(=O)Nc1ccc(NCc2ccc(F)cc2)nc1N", "viability (% of control)": 96},
      {"smiles": "Cc1cn([C@H]2C[C@H](N=[N+]=[N-])[C@@H](CO)O2)c(=O)[nH]c1=O", "viability (% of control)": 106},
      {"smiles": "Cc1cnc(C(=O)NCCc2ccc(S(=O)(=O)NC(=O)NC3CCCCC3)cc2)cn1", "viability (% of control)": 89.9},
      {"smiles": "Cc1ccc(C(=O)Nc2ccc(S(=O)(=O)O)c3cc(S(=O)(=O)O)cc(S(=O)(=O)O)c23)cc1NC(=O)c1cccc(NC(=O)Nc2cccc(C(=O)Nc3cc(C(=O)Nc4ccc(S(=O)(=O)O)c5cc(S(=O)(=O)O)cc(S(=O)(=O)O)c45)ccc3C)c2)c1", "viability (% of control)": 61.9},
      {"smiles": "OCCN(CCO)c1nc(N2CCCCC2)c2nc(N(CCO)CCO)nc(N3CCCCC3)c2n1", "Potency": "16.6 µM (active)"},
      {"smiles": "NCCCCCC(=O)O", "viability (% of control)": 116},
      {"smiles": "Clc1ccc(C(c2ccccc2Cl)C(Cl)Cl)cc1", "note": "(stereo unspecified)", "Potency": "26.4 µM (active)"},
      {"smiles": "C[C@@H]1CC(=O)NN=C1c1ccc(NN=C(C#N)C#N)cc1", "Potency": "26.4 µM (active)"},
      {"smiles": "Cc1cc(C(C)(C)C)c(O)c(C)c1CC1=NCCN1", "viability (% of control)": 136}
    ]}
  ]
}
